The values that follow come from PubChem BioAssay (NCATS).

SMILES strings stand for the structures. This is one part of the list. Results filed as inconclusive are left out. Activity calls are given as the source filed them. The call rests on the fitted dose curve; in most records, active means well fitted inhibition curve with a large enough effect; inconclusive means small, poorly fitted or top-dose-only effect, or another doubt; inactive means no such curve, though single readings can be large or run the other way.

Experiment [1] has as its target DNA polymerase kappa (Homo sapiens) (UniProt Q9UBT6). Description: qHTS for Inhibitors of Polymerase Kappa: Confirmatory Assay for Cherry-picked Compounds (AID 720501). To be noted: purified Pol-kappa, fluorescent strand-displacement substrate. An excerpt: The processing and repair of DNA inter-strand crosslinks (ICL) in eukaryotic cells are extremely complex, potentially involving multiple DNA repair and damage tolerance pathways, including homologous recombination, nucleotide excision repair, translesion synthesis (TLS), and cell cycle checkpoints. […] A 1536-well format, fluorescence based, high-throughput screen (AID 588579) was developed in collaboration with the Oregon Health & Science University to screen for inhibitors of the Pol-kappa enzyme. This assay was used to validate the activity of the selected compounds from the primary screen against the human Pol-kappa. Inhibition is the desired outcome for this assay. NIH Chemical Genomics Center [NCGC] NIH Molecular Libraries Probe Centers Network [MLPCN] MLPCN Grant: MH094179 Assay Submitter (PI): Stephen Lloyd, Oregon Health & Science University
Three microliters of reagents (buffer in column 3 and 4 as negative control and 10 nM Pol-kappa in columns 1, 2, and 5-48) were dispensed into a 1536-well black solid-bottom plate. Compounds (23 nL) were transferred via Kalypsys pin tool equipped with 1536-pin array. […] The assay plates were initially read after 0 min and again after 10 min of kinetic reaction using the PerkinElmer Viewlux reader equipped with 525 nm excitation and 598 nm emission filters.
For orientation: In qHTS, concentration-response curves come from the screen itself.

Experiment [2] addresses DNA polymerase eta (Homo sapiens) (UniProt Q9Y253). In words: qHTS for Inhibitors of Polymerase Eta: Confirmatory Assay for Cherry-picked Compounds (AID 720502). To be noted: Pol eta primer extension, TAMRA/BHQ fluorescence, 10 min. The gist of the method:
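Enzyme at 10 nM is mixed with pin-transferred compound and left 15 min at room temperature. Substrate (50 nM final) is then added, and plates are read at 0 min and after 10 min.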
Potency means the concentration at half of the fitted maximal effect.

Chain of DNA polymerase kappa (Homo sapiens) (Q9UBT6 whole entry, looked up): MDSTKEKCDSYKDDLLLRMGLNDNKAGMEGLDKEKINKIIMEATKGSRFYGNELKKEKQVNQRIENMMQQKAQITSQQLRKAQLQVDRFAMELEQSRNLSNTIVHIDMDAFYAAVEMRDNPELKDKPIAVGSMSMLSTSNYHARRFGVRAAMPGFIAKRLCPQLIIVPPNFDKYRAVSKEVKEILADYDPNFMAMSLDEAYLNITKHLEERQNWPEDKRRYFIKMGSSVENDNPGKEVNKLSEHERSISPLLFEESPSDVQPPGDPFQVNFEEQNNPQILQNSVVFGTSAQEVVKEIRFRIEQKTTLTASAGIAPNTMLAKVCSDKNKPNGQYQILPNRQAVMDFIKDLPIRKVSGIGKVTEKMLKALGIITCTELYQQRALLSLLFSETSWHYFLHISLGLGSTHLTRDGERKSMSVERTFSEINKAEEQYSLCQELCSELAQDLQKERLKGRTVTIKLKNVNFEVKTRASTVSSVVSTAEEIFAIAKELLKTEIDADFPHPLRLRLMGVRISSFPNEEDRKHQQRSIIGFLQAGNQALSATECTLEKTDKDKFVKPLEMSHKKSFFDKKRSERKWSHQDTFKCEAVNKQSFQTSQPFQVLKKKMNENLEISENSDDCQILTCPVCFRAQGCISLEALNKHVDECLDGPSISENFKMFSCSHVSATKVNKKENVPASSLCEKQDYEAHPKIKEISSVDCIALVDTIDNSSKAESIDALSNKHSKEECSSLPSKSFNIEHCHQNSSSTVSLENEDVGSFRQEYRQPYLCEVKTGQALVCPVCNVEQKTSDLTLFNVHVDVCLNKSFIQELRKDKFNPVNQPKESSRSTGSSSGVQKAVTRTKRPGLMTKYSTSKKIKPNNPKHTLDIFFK
Chain of DNA polymerase eta (Homo sapiens) (Q9Y253 whole entry, looked up): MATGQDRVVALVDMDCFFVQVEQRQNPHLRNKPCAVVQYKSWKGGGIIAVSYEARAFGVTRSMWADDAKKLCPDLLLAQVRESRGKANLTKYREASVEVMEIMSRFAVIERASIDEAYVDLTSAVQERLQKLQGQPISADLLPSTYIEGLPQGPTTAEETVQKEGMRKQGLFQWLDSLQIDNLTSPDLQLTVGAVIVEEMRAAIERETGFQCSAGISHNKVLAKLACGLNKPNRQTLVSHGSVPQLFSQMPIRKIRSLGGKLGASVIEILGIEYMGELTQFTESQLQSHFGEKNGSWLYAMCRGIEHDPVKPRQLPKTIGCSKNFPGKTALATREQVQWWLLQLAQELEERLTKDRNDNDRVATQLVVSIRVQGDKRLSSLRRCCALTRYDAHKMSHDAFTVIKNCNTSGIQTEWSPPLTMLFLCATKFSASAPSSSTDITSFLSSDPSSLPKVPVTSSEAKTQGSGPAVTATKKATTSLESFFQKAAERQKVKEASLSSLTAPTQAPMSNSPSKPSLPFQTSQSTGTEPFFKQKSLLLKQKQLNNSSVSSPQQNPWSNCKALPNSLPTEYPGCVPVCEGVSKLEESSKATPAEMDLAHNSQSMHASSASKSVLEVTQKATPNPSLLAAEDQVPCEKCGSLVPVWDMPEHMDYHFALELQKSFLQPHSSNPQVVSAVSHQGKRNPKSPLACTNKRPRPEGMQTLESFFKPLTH

For `Cc1cc(/C=C2/C(=O)NC(=O)N(Cc3ccco3)C2=O)c(C)n1-c1ccc(C(=O)O)cc1`, the Potency in experiment [1] is 18.9 µM (active); in experiment [2], 60.1 µM (active).
